Molecules are shown by their SMILES. Unmarked numbers belong to inactive results. The source made the active and inactive calls. Calls follow the shape of the dose curve; as a rule, active = well fitted cell-killing curve with a large enough effect in the repeat runs; inconclusive = weak or mixed curves, or effect the other way; inactive = flat fitted curve, though single readings scatter.
% is scaled to controls: 0 for no effect and ±100 for the full control effect.

This assay is described as follows: qHTS assay to identify small molecule HDAC inhibitors - cell viability counter screen (AID 1259365). Also: nearly all actives have a fitted effect of over 50% in size. The note with it: HCT-116 viability, CellTiter-Glo ATP luminescence, 2 h; series mostly up to 92.4 µM; activity change, negative = cytotoxicity: at the top concentration. The text has this: U.S. Tox21 Program National Center for Advancing Translational Sciences [NCATS] NIH Chemical Genomics Center [NCGC] U.S. Environmental Protection Agency [EPA] National Institutes of Environmental Health Sciences [NIEHS] National Toxicology Program [NTP] U.S. Food and Drug Administration [FDA] Tox21 Assay Overview: Histone deacetylases (HDACs) are a group of epigenetic enzymes that regulate gene expression by histone deacetylation. HDACs are capable of introducing epigenetic modifications and such aberrations contribute to the onset and progression of several human diseases, thus making HDACs a popular therapeutic target. For identifying endogenous class I/II HDAC inhibitors a homogenous, luminogenic HDAC I/II cell based assay was used to measure the relative activity of class I and II HDACs from cells. Wild type HCT-116 cells were used to screen Tox21 compound libraries for identifying class I/II HDAC inhibitors.
Tox21 Assay Protocol Summary: HCT-116 cells were dispensed at 1,500 per well in 5uL of culture medium into white solid bottom 1536-well plates (Greiner Bio-One, Monroe, NC) using a Multidrop Combi (Thermo Scientific, Waltham, MA) dispenser. The assay plates were incubated at 37 C and 5% CO2 for an overnight, and then 23nL of compounds dissolved in DMSO and positive control were transferred using a Pintool station (Wako, San Diego, CA). The assay plates were incubated at 37C and 5% CO2 for 2hr. After compound treatment, 4uL of CellTiter-Glo reagent (Promega Corporation, Madison, WI) was added to each well of the assay plates using Flying Reagent Dispenser (FRD, Aurora Discovery, San Diego, CA) and incubated the assay plates at room temperature for 30min. The luminescence signal was quantified using a ViewLux plate reader (Perkin Elmer, Shelton, CT).
(In general: qHTS replaces the single test concentration by a dilution series.)
As to `Nc1ccc(Nc2ccccc2)cc1`, the compound was classed as inactive.
In the case of `Cc1cccc(N(C)C(=S)Oc2ccc3ccccc3c2)c1`, the call was inactive.
The same measure, in the same setting: then `CCC(C)CO` (stereo not given), with “inactive”; and `O=C(c1ccc(OCCN2CCCCC2)cc1)c1c(-c2ccc(O)cc2)sc2cc(O)ccc12`, with “inactive”; and `Nc1ccc(Cl)cc1Cl`, with “inactive”.
As for `Cc1[nH]c(=O)c(C#N)cc1-c1ccncc1`, the call was inactive.
Same read-out and setting: then `COc1ccc(C(=O)CC(=O)c2ccc(C(C)(C)C)cc2)cc1`, with “inactive”; and `CCCCNS(=O)(=O)c1ccccc1`, with “inactive”.
Still for that read-out and setting: then `CN(C)CCN(Cc1cccs1)c1ccccn1`, with “inactive”; and `c1ccc2c(c1)c1cccc3ccc4cccc2c4c31`, with “inactive”; and `Cn1cnc([N+](=O)[O-])c1Sc1ncnc2nc[nH]c12`, with “inactive”.
On the same count and under the same terms, then `Cc1cc2nc3c(=O)[nH]c(=O)nc-3n(C[C@H](O)[C@H](O)[C@H](O)CO)c2cc1C`, with “inactive”; and `O=c1oc(=O)c2cc3c(=O)oc(=O)c3cc12`, with “inactive”.
For the compound `CCCc1c(OCCCCc2nn[nH]n2)ccc(C(C)=O)c1O`, the result was inactive.
On the same count and under the same terms, the result for `COC(=O)Nc1nc2ccc(S(=O)c3ccccc3)cc2[nH]1` (stereo not given) reads “inactive”; that for `c1ccc2c(c1)Oc1ccccc1S2`, “inactive”.
For the compound `O=CCc1ccccc1`, the call was inactive.
On the same count and under the same terms, the result for `CCOCCOCCO` reads “inactive”; that for `CCCCc1oc2ccccc2c1C(=O)c1cc(I)c(OCCN(CC)CC)c(I)c1`, “inactive”; that for `COc1cccc2c1C(=O)c1c(O)c3c(c(O)c1C2=O)C[C@@](O)(C(=O)CO)C[C@@H]3O[C@H]1C[C@H](N)[C@H](O)[C@H](C)O1`, “inactive”.
Take `Cc1ccc(C(=O)c2cc(O)c(O)c([N+](=O)[O-])c2)cc1`: the call was inactive.
Still for that read-out and setting: the result for `O=C(c1ccccc1)c1ccccc1O` reads “inactive”.
Same read-out and setting: the result for `CCC(C)(O)CCCC(C)C` (stereo not given) reads “inactive”.
Still for that read-out and setting: the result for `COC(=O)c1ccccc1` reads “inactive”.
Regarding `CCCCCCCCCC(=O)OC`, the call was inactive.
The same measure, in the same setting: the result for `NC=O` reads “inactive”.
Same read-out and setting: then `C[C@]12CCC(=O)C=C1CC[C@@H]1[C@@H]2C(=O)C[C@@]2(C)[C@H]1CC[C@]2(O)C(=O)CO`, with “inactive”; and `Nc1ccc(S(=O)(=O)Nc2cnc3ccccc3n2)cc1`, with “inactive”; and `CCCCC/C=C/C=C/C=O`, with “inactive”.
With `O=C(/C=C/c1ccccc1)OCc1ccccc1`, the compound was classed as inactive.
As to `CN(C)CCC=C1c2ccccc2CCc2ccccc21`, the call was inactive.
Regarding `CC(=O)Oc1ccccc1C(=O)Nc1ncc([N+](=O)[O-])s1`, the “activity change, negative = cytotoxicity” value was -28.9% [at 42.5 µM].
Take `CCCCCCCCCCCO`: the call was inactive.
On the same count and under the same terms, the result for `CCOC(=O)C(C#N)=C(c1ccccc1)c1ccccc1` reads “inactive”; that for `CC(C)OC=O`, “inactive”; that for `CC(C)OB(OC(C)C)OC(C)C`, “inactive”.
Still for that read-out and setting: then `C=C(C)C1CC=C(C)CC1` (stereo not given), with “inactive”; and `COC(=O)C1=C(C)NC(C)=C(C(=O)OCCN(C)Cc2ccccc2)C1c1cccc([N+](=O)[O-])c1` (stereo not given), with “inactive”.
On the same count and under the same terms, then `CC1=CC2C3CC(C=C3C)C2C1` (stereo not given), with “inactive”; and `CC(C)CC(C)(O)C#CC(C)(O)CC(C)C` (stereo not given), with “inactive”.

(Values after PubChem BioAssay (Tox21).)
